# A selection: hits, their analogues and other compounds. The true share with any hit is near 1.8%.
# ARNT-TACC3 inh: disruptors of ARNT/TACC3 protein interaction, primary screen, biochemical, AlphaScreen, single concentration | inhibition, % at 9.99 µM | AID 623870, 2012 | AlphaScreen His-ARNT PAS-B/GST-TACC3 binding, luminescence; TACC3 fragment carries E629A point mutation | Transforming acidic coiled-coil-containing protein 3 (Homo sapiens), Q9Y6A5 | 390,000 tested, 0.66% active;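 active = mean inhibition of replicates at least 50% and at least half of replicates each reaching 50%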;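 note: 0% = complete ARNT plus TACC3 wells and 100% = ARNT alone without TACC3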
# aDG glyco act: activators of alpha-DG glycosylation, primary screen, uHTS, Pro5-aDG cells, AlphaScreen. alpha-DG glycosylation AlphaScreen (IIH6); 0% Pro5, 100% B10-LARGE cell signal. activation, % at 10 µM. 360,000 tested, 0.22% active;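 active = activation of at least 8% versus controls, or a plate z-score of at least 8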;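 note: Pro5 are CHO cells carrying HIG-tagged alpha-DG that lacks glycosylation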
# Bfl-1 A1 inh: caspase 3/7 activation in MEF A1-2A-BIM cells, primary screen, A1 inhibitor project, cell-based, luminescence, HTS | Caspase-Glo 3/7 luminescence, 3 h; percent of clofoctol response, vehicle zero | 330,000 tested, 0.066% active | caspase activation, % (test concentration not listed);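 active = over half of replicate activation scores above 10%, or exactly half above 10 with the replicate mean above 10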
# SUMO Mot1 rescue: yeast Mot1-301 growth rescue at high temperature, primary screen, SUMOylation pathway inhibitor project, S. cerevisiae, ATP luminescence, 38.5C | growth rescue, % at 18.8 µM | AID 2716, 2010 | 320,000 tested, 1% active | S. cerevisiae Mot1-301 growth rescue; percent above DMSO median, 100 means doubled;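 active = every valid replicate shows activation above 250% relative to neutral control wells; inactive = the rest, any valid replicate at or below 250%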;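 note: OY570 slx delta 5 strain wells were the positive control but not used for scaling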
# AI-2 QS mod: Vibrio harveyi AI-2 quorum sensing modulators, primary screen, JMH597 strain, luminescence/OD600 ratio | activity change, % at 7.5 µM | Vibrio harveyi JMH597 AI-2 luminescence/OD600 ratio, 9 h; active compounds read low; strain lacks LuxN and CqsS sensors; 0 = neutral-control median | 300,000 tested, 0.4% active | AID 2094, 2009; in the data active = activity change below about -75%, passing the limit was not always enough;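 note: luminescence divided by OD600 gain over 9 h not by final OD600 alone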
# The depositor's hits bear a star; . = no result given; + = active, no number.
SMILES,ARNT-TACC3 inh,aDG glyco act,Bfl-1 A1 inh,SUMO Mot1 rescue,AI-2 QS mod
Nc1nonc1-n1nnc(C(=O)N/N=C/c2ccc(OCc3ccccc3)cc2)c1CNc1ccccc1,-5,0,-3,2,21
COc1ccccc1CC(=O)NCc1ccc2c(c1)OCO2,-2,0,-1,82,41
COc1ccc(NC(=O)N(C)C[C@@H]2Oc3ccc(NS(C)(=O)=O)cc3CC(=O)N([C@@H](C)CO)C[C@H]2C)cc1,-12,.,.,.,.
O=C(NNC(=O)c1ccc(Cl)c(Cl)c1)c1cccnc1,2,0,0,-15,27
COc1ccc(-c2nc(/C=C3\C(C)=Nc4ccccc43)c(O)o2)cc1,6,0,0,12,23
COCC#Cc1cnc2c(c1)C(=O)N([C@@H](C)CO)C[C@H](C)[C@@H](CN(C)C(=O)C1CCOCC1)O2,-7,.,.,.,.
O=C1C(c2ccccc2)CN1Cc1ccccc1 (stereo unspecified),.,0,.,.,.
CNCCCOc1ccc(C(C)(C)c2ccccc2)cc1,.,.,.,.,2
Cc1nnc(NC(=O)c2ccc(S(=O)(=O)N3CCCCC3C)cc2)o1 (stereo unspecified),51*,0,0,-12,30
CN(C)c1ccc(/C=C/c2ccc3ccccc3[n+]2C)cc1,29,4,-1,-1,-92*
O=C(O)c1cnn(-c2ccccc2)c1-c1ccncc1,-6,0,1,322*,20
O=C(CNC(=O)c1cccs1)N/N=C/c1ccc(O)cc1O,70*,0,0,-10,20
O=C(O)c1cccnc1Sc1ccccc1Cl,-11,0,.,.,-2
Cc1ccc(Sc2ncccc2C(=O)O)c(C)c1,1,0,0,16,-88*
CCOc1ccc(S(=O)(=O)N(C(=O)c2ccco2)c2cc3sc(=O)oc3c3ccccc23)cc1,8,11*,0,-9,33
C[C@@H]1CN([C@H](C)CO)C(=O)CCCn2cc(nn2)CO[C@H]1CN(C)CC1CCCC1,-7,.,.,.,.
CCOc1ccc(NC(=S)NC(=O)/C=C/c2ccc(C)cc2)c([N+](=O)[O-])c1,3,0,17*,10,16
O=C(CSC1=NCCN1)NC12CC3CC(CC(C3)C1)C2,-3,0,2,4,9
OCCC1CN(Cc2cccn2-c2cccnc2)CCN1Cc1ccc(F)cc1 (stereo unspecified),-7,0,0,358*,44
Cc1cc(C(=O)CCl)c(C)n1CCc1ccc(Cl)cc1,-12,-1,14*,154,6
Cc1nc2c(nc1C)C(=O)c1ccccc1C2=O,6,14*,.,.,.
C[C@H](CO)N1C[C@H](C)[C@H](CN(C)S(=O)(=O)c2cccs2)Oc2c(NC(=O)c3ccncc3)cccc2C1=O,+,.,.,.,.
Clc1ccc(N=c2ssnc2Cl)cc1,6,0,0,340*,28
COC(=O)c1ccc(C2/C(=C(\O)c3cccc(OC)c3)C(=O)C(=O)N2CCCN(C)C)cc1 (stereo unspecified),59*,0,-1,-8,21
C[C@@H]1CCCCO[C@H](CN(C)CC2CCCCC2)[C@@H](C)CN([C@H](C)CO)C(=O)c2cc(NS(=O)(=O)c3cn(C)cn3)ccc2O1,0,.,.,.,.
SMILES,ARNT-TACC3 inh,aDG glyco act,Bfl-1 A1 inh,SUMO Mot1 rescue,AI-2 QS mod
COC(=O)c1ccc(C(=O)OC)c(NC(=O)C(C)C)c1,-5,0,-1,-19,19
O=c1[nH]c(-c2ccc(F)cc2)nc2c1sc(=S)n2-c1ccccc1,-2,0,0,966*,4
COc1cc(/C=N/NC(=O)c2cccc(NC(=O)c3ccccc3C)c2)ccc1O,13,0,0,7,17
CN1CCN(CCC(=O)Nc2ccccc2Cl)CC1,8,0,1,-9,17
COc1ccc(/C=N/NC(=O)CCn2cnc3ccccc32)cc1,0,0,0,4,12
O=S(=O)(Nc1ccc2c(c1)CCC2)c1cccs1,10,0,-1,-16,35
COCc1nc2sc3c(c2c(=O)[nH]1)CCCC3,-10,0,0,481*,4
O=[N+]([O-])c1cccc(N/N=C/c2cc([N+](=O)[O-])ccc2O)c1,.,0,0,301*,19
COC(=O)C1=C(C)Nc2c(c(=O)n(C)c(=O)n2C)C1c1cccs1 (stereo unspecified),-2,0,0,101,14
CCN(C(=O)CSc1nc2ccccc2c(=O)n1-c1ccc(C)cc1)C1CCS(=O)(=O)C1 (stereo unspecified),5,0,0,4,46
Cc1ccc2nc(Cl)c3nnnn3c2c1,-10,0,0,382*,-86*
COc1ccccc1C(=O)N1CCC(N2CCN(c3ccccc3)CC2)CC1,3,0,1,-1,11
CCCOc1ccc(CSc2nc3ccccc3[nH]2)cc1,-3,4.4*,-6,127,-13
Cc1cc2nc3ccc(=[N+](C)C)cc-3sc2cc1N,38,36*,.,.,-33
CN(C)S(=O)(=O)Nc1ccc(Oc2ccccc2)cc1,-19,0,0,13,-93*
CCCC(=O)Nc1ccc2c(c1)OC[C@@H](C)N(Cc1ccccn1)C[C@H](C)[C@@H](OC)CN(C)C2=O,5,.,.,.,.
Cc1ccc(-c2csc(NC(=O)c3ccc([N+](=O)[O-])o3)n2)cc1,0,2,0,52,-158*
COCCn1c(N)c(N(Cc2ccccc2)C(=O)Cc2c(Cl)cccc2Cl)c(=O)[nH]c1=O,-9,0,0,.,17
NC(=S)Nc1cccc2cccnc12,0,0,0,-10,6
